Assay outcomes deposited in PubChem BioAssay by National Center for Advancing Translational Sciences (NCATS).
The list is not random: actives were taken first. Their share in the collection is about 3.6%.
Rango release inh: qHTS Assay for Inhibitors of RanGTP induced Rango (Ran-regulated importin-beta cargo) - Importin beta complex dissociation; Snurportin-1 (Homo sapiens) + GTP-binding nuclear protein Ran (Homo sapiens) + Importin …; AID 540253, 2011; Potency, µM (doses to about 46.1 µM), without a hit: at the top dose activity change, negative = inhibition; Biochemical FRET Rango-importin beta, RanGTP-induced dissociation; 340,000 tested, 0.071% active; calls by dose curve; further: potency means the concentration at half of the fitted maximal effect; % of control where 0% means no effect; nearly all actives have a fitted effect of over 45% in size
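FRET read at 45 min, room temperature: inhibitors block the CFP/YFP signal rise when RanGTP (0.6 uM Ran, 2 mM GTP, 0.2 uM RCC1) frees Rango (0.1 uM) from importin beta (0.25 uM). Pre-read after 5 min compound exposure flags interference.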
KAT2A inh: qHTS Assay for Inhibitors of GCN5L2 | GCN5L2 HAT assay, ThioGlo1 CoA-SH fluorescence | Potency, µM (highest dose often 58.9 µM), for inactives: top-dose activity change, negative = inhibition, usual class: inhibitors | Histone acetyltransferase KAT2A (Homo sapiens), Q92830 | 390,000 tested, 0.21% active; further: potency means the concentration at half of the fitted maximal effect; on the % scale 0 is the no-effect control and ±100 the full control effect
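GCN5L2 (20 nM) in 50mM HEPES pH 7.5, 0.1mM EDTA, 0.01% Tween-20 preincubated 15 min with compounds at room temperature. Reaction started with H3(1-25) 75uM, acetyl-CoA 70uM, ThioGlo1 50uM; CoA-thiol fluorescence (Ex340/Em540) read at 0 and 20 min.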
Rango complex inh: qHTS Assay for Inhibitors of Rango (Ran-regulated importin-beta cargo) - Importin beta complex formation | Importin subunit beta-1 (Homo sapiens), Q14974 | Rango CFP/YFP FRET sensor + importin beta, 45 min | Potency, µM (doses to about 92.2 µM), inactives show at the top dose inhibition of complex formation | 340,000 tested, 0.031% active | AID 540263, 2011; calls by dose curve;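 further: potency means the concentration at half of the fitted maximal effect; 0% = DMSO wells and 100% = buffer wells lacking importin beta; nearly all actives have a fitted effect of over 15% in size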
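FRET biosensor (snurportin 1 IBB flanked by EYFP and cerulean), 50 nM, with compound 5 min, then 0.125 microM importin beta in PBS, 1 mM DTT, 0.02% Tween-20, 0.1% BSA. CFP/YFP ratio read after 45 min at room temperature; pre-read flags interference.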
PLK1 PBD inh: qHTS for Inhibitors of PLK1-PDB (polo-like kinase 1 - polo-box domain): Primary Screen | 360,000 tested, 2.8% active | Serine/threonine-protein kinase PLK1 (Homo sapiens), P53350 | Potency, µM, for inactives: max response, negative = inhibition, hits mostly inhibitors | Plk1 PBD binding of FITC phosphopeptide, fluorescence polarization | AID 720504, 2013; further: potency means the concentration at half of the fitted maximal effect; series mostly up to about 57 µM; on the % scale 0 is the no-effect control and ±100 the full control effect; nearly all actives have a fitted effect of over 65% in size
PI5P4K alpha inh: qHTS for Inhibitors of phosphatidylinositol 5-phosphate 4-kinase (PI5P4K) | AID 652105, 2013 | Phosphatidylinositol 5-phosphate 4-kinase type-2 alpha (Homo sapiens), P48426 | 330,000 tested, 1.2% active | max response, % | PI5P4Kalpha enzyme, ADP-Glo luminescence, 60 min; active compounds read low; active means max response of -50% or lower; inconclusive means between -30% and -50%; inactive means -30% or higher; further: value at the top dose of about 77 µM; on the % scale 0 is the no-effect control and ±100 the full control effect
Target sequence (P48426 whole entry, looked up): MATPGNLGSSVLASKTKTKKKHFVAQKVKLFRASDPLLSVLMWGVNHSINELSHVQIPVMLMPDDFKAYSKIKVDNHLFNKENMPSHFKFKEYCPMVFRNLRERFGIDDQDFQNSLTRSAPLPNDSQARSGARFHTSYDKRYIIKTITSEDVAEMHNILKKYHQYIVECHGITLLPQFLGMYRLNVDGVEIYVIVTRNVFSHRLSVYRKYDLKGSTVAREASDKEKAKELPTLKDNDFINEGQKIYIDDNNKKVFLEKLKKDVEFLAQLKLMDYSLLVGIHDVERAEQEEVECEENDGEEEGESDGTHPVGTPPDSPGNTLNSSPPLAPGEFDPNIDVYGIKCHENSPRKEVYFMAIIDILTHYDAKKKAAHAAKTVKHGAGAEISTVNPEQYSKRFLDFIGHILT
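PI5P4Kalpha ADP-Glo assay; 5 microM ATP final; 60 min RT reaction; HEPES pH 7.4/EGTA/CHAPS, 5% DMSO; controls lacking substrate or enzyme; luminescent end-point.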
VDR inhibitor: Inhibitors of the vitamin D receptor (VDR): qHTS; 400,000 tested, 0.93% active; Potency, µM, for the others: max response, negative = inhibition, hits mostly inhibitors; VDR-SRC2-3 peptide fluorescence polarization, 2 h; further: potency means the concentration at half of the fitted maximal effect; on the % scale 0 is the no-effect control and ±100 the full control effect
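Inhibition of the VDR/SRC2-3 peptide interaction is quantified by fluorescence polarization. Compounds (23 nl, pintool) incubate with the reagents for 2 hours at ambient room temperature.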
Numbers without * were called inactive; ? = inconclusive; . = not tested or not shown; ! = not confirmed by another sample. Unless noted, the call rests on the fitted dose curve; in most records, active means well fitted curve in the direction sought with a large enough effect; inconclusive means small, poorly fitted or top-dose-only effect, or another doubt; inactive means no such curve, though single readings can be large; an effect the other way counts as inactive or inconclusive.

SMILES	Rango release inh	KAT2A inh	Rango complex inh	PLK1 PBD inh	PI5P4K alpha inh	VDR inhibitor
Cc1ccc(-c2nn(-c3ccccc3)cc2C=C2SC(=S)N(CCS(=O)(=O)O)C2=O)cc1	.	.	.	11µM*	-89*	.
CCCOc1ccc(CCC(=O)N/N=C/c2ccncc2)cc1	-17%	-2%	-6%	24µM*	-13	?
Cc1nc2ccccc2c(=O)n1NC(=O)c1ccco1	1%	-10%	0%	-8%	1	-7%
CCN(CC)c1nc(N)c2c(N)n(-c3ccccc3C)c(=S)c(C#N)c2c1C#N	?	-9%	?	27µM*	?	?
CC(=O)c1cccc(NC(=O)C2CCCN(c3nnc(-n4cccc4)s3)C2)c1 (stereo not drawn)	.	-1%	.	.	.	6%
COc1cc(OC)c(NC(=O)N2CCC(CN3CCCC3)CC2)cc1Cl	.	-4%	.	.	.	5%
CC(=O)N1CC=C2C(C#N)=C(N)C(C#N)(C#N)C(CCc3ccccc3)C2C1 (stereo not drawn)	?	-11%	?	27µM*	-12	?
COc1ccc(CNc2nc(-c3ccc(C(=O)N(C)C)cc3)nc3ccccc23)c(OC)c1	.	-25%	.	.	.	-11%
COc1cccc(-n2nnnc2SCC(=O)Nc2ccc(C(C)=O)cc2)c1	-12%	-2%	1%	24µM*	-9	?
COc1ccc(Cc2nn3c(-c4ccccc4OC)nnc3s2)cc1	4%	2%	-2%	?	0	9%
Cc1ccc(C)c(N2CCN(S(=O)(=O)c3ccc4[nH]c5c(c4c3)CCCC5)CC2)c1	.	-13%	.	.	.	10%
Cc1nn(-c2ccccc2)c2c1cc1c(=O)[nH]c(=O)nc-1n2-c1cccc(Cl)c1	.	-1%	.	.	.	-11%
Cc1cc(C)c(N(Cc2ccccc2)S(=O)(=O)c2ccc(OCCNC(=O)c3cc4ccccc4o3)cc2)c(C(=O)NO)c1	.	-9%	.	.	.	0%
Cc1ccc(NC(=O)c2ccc3c(c2)NC(=O)c2ccccc2S3)cc1	.	-2%	.	.	.	0%
O=C(O)CCCC(=O)Nc1cccc(C(=O)Nc2ccccc2C(=O)O)c1	5%	-10%	1%	?	-16	-7%
O=[N+]([O-])c1cc(/C=N\Nc2nc(-c3ccccc3)cs2)ccc1O	-4%	?	3%	?	-63*	8%
COc1ccc(Cn2c(=O)c3cccnc3n(CC(=O)Nc3c(C)cc(C)cc3C)c2=O)cc1	.	3%	.	.	.	5%
O=C(CCNS(=O)(=O)c1ccc(Br)cc1)NCc1ccc(Cl)cc1	-10%	-4%	1%	27µM*	-15	-9%
O=C(CNC(=O)C(c1ccccc1)c1ccccc1)OCC(=O)c1cccc2ccccc12	.	.	.	.	.	-9%
CCc1ccc(NC(=O)CCNC(=O)Cn2cnc3ccccc3c2=O)cc1	3%	0%	0%	30µM*	-16	?
O=C(Nc1ccccc1)c1ccc(Nc2c([N+](=O)[O-])cc([N+](=O)[O-])c3ccccc23)cc1	-5%	-3%	?	-3%	8	10%
Cc1ccc(CCN2CC(C(=O)NCCCN3CCC(C)CC3)CC2=O)cc1 (stereo not drawn)	11%	-2%	-3%	27µM*	0	?
CCN(CC)S(=O)(=O)c1ccc2oc(SCC(=O)Nc3cc(C)on3)nc2c1	-1%	-1%	-4%	6µM*	-26	?
Cc1cc(C)cc(N(C(=O)CNC(=O)c2ccco2)C(C(=O)NC2CCCC2)c2ccncc2)c1 (stereo not drawn)	12%	-3%	-4%	30µM*	2	?
Cc1ccc(SCCNC(=O)CN(c2ccccc2)S(=O)(=O)N(C)C)cc1	.	-10%	.	.	.	-3%
SMILES	Rango release inh	KAT2A inh	Rango complex inh	PLK1 PBD inh	PI5P4K alpha inh	VDR inhibitor
COCCNC(=O)Cn1cc(C(=S)N2CCCCC2)c2ccccc21	3%	-9%	-2%	-16%	4	4%
Cc1cccc(OCCOCCn2c(-c3ccc(Cl)cc3)nc3ccccc3c2=O)c1C	.	-3%	.	.	.	-20%
CCOC(=O)c1c(NC(=O)c2noc(C)c2[N+](=O)[O-])sc(C(C)=O)c1C	-9%	-18%	0%	24µM*	?	-13%
COc1ccc(OC)c(NC(=O)NCc2ccc(F)cc2)c1	4%	-4%	0%	-1%	.	-9%
Cc1ccsc1/C=C/C1=NCCCN1C	?	-4%	0%	-2%	-1	17%
Cc1cccc(C(=O)c2c(N)sc3c2CCCC3)c1	-14%	-7%	2%	?	-17	-22%
O=C1CSC(=S)N1/N=C/c1ccc2c(c1)OCCO2	0%	-10%	-2%	?	-57*	-20%
COc1ccc(C(=O)Oc2c(OC)cc(C(=S)N3CCOCC3)cc2OC)cc1	9%	-3%	6%	-8%	-2	-10%
CCOc1cc(/C=C/c2nc3cc(C)c(C)cc3s2)ccc1OCC(=O)N1CCOCC1	0%	-13%	-9%	-17%	5	4%
O=C(CC1N=C2c3ccccc3N=C(SCc3ccccc3Cl)N2C1=O)NCc1cccs1 (stereo not drawn)	.	-7%	.	.	.	8%
Cc1ccc2cc(C3CC(c4ccco4)=NN3C(=O)CCC(=O)O)c(Cl)nc2c1 (stereo not drawn)	-3%	-4%	1%	?	-16	32µM*
CCOC(=O)c1ccccc1NC(=O)Cn1c(=O)n(Cc2nc(-c3ccccc3)no2)c(=O)c2ccccc21	.	-14%	.	.	.	8%
Cc1cc(O)c(C(C)C)cc1N=Cc1cc([N+](=O)[O-])ccc1O	-13%	-14%	0%	-17%	-23	?
CN1CCCN=C1/C=C\c1cccs1	.	11µM*	.	.	.	.
COCCN(Cc1ccc(C)c(Br)c1)C(=O)Cn1cnc(S(=O)(=O)N2CCCC2)c1	-19%	-29%	-1%	9.5µM*	3	-18%
CC(C)(C)C(=O)Nc1ccccc1C(=O)OCc1cc(=O)n2ccsc2n1	.	26%	.	.	.	13%
Cc1nc2c(-c3ccccc3)c(C)nn2c(C)c1CCC(=O)NCc1ccc(Cl)cc1	.	-9%	.	.	.	-2%
COC1=C/C(=C/c2c(N)n3nc(-c4ccc(C)cc4)sc3nc2=O)C=CC1=O	?	-4%	?	21%	-74*	5%
O=C(O)[C@H]1O[C@@H](Oc2ccc3ccc(=O)oc3c2)[C@H](O)[C@@H](O)[C@@H]1O	.	0%	.	.	.	-1%
Cc1cccc2cc(C3CC(c4cccs4)=NN3C(=O)CCC(=O)O)c(Cl)nc12 (stereo not drawn)	22%	16%	2%	27µM*	-11	?
